Screening data as filed in PubChem BioAssay.
This is a sample that favours compounds with a hit; in the whole collection about 3.1% have one here.
D3 ag = activates the human D3 dopamine receptor; P35462; D3R DiscoveRx beta-arrestin cells, luminescence, 90 min; max activation, %; 410,000 tested, 0.58% active; AID 652048; in the data active = max activation above about 30%
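Agonist-mode cell screen: cells plated at 1500/well and incubated overnight at 37 °C, then exposed to library compounds for 90 min at 37 °C. Detection reagent was added for 30–60 min at room temperature, and luminescence was read.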
RGS4 inh = blocks human RGS4-accelerated GTP hydrolysis; P49798; Transcreener GDP fluorescence polarization, RGS4-accelerated GTP hydrolysis; Potency, µM (doses to about 114 µM), hits mostly inhibitors; 390,000 tested, 0.039% active; active = well fitted inhibition curve with a large enough effect; inconclusive = small, poorly fitted or top-dose-only effect; inactive = no such curve, though single readings can be large or run the other way; note: nearly all actives have a fitted effect of over 75% in size
Target sequence (P49798 whole entry, looked up): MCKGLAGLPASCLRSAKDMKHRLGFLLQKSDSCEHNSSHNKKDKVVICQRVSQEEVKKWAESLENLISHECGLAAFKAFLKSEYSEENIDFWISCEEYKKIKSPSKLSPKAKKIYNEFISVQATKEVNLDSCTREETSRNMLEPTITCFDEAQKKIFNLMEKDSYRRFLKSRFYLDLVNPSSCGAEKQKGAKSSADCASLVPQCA
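MLSMR compounds (23 nl, pin-transferred) preincubated 10 min at room temperature with a 500nM (2x) first reagent, then RGS4 at 900nM (2x) plus Transcreener GDP mix added; fluorescence polarization (620/688 nm) read before and after 90 min at 30 °C.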
uPA surface inh = inhibitors of cell surface uPA generation; cell surface uPA generation assay, qHTS; Potency, µM (doses to about 38.3 µM), usual class: inhibitors; 330,000 tested, 0.31% active; active = well fitted inhibition curve with a large enough effect; inconclusive = small, poorly fitted or top-dose-only effect; inactive = no such curve, though single readings can be large or run the other way; tested in mouse RAW 264.7 cells; note: nearly all actives have a fitted effect of over 55% in size
DRD3 antagonist = antagonists of human D3 dopamine receptor. P35462. D3R cells, DiscoveRx beta-arrestin luminescence, antagonist mode; stronger effect = lower value. max response, negative = inhibition, %. 360,000 tested, 2.5% active; in the data active = max response below about -50%; inconclusive = no clear call, values can overlap the other calls
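Cells plated overnight at 1500 cells/well, then exposed to library compounds with dopamine controls for 90 minutes at 37 degrees C. DiscoveRx reagent added for 30–60 minutes at room temperature; luminescence read, quantitative HTS format.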
Of the large screens only hits and unclear results are named; the others gave an inactive call.

Cc1nc2c(OCc3ccccc3)cccn2c1CC#N	none (no result: D3 ag, uPA surface inh, DRD3 antagonist)
Cc1nc(N2CCN(C(=O)c3ccco3)CC2)c2c3c(sc2n1)CC(C)CC3 (configuration not stated)	uPA surface inh 2.8µM
COC(=O)c1ccccc1NC(=O)c1cc2nc(-c3ccc(OC)cc3)cc(C(F)(F)F)n2n1	none (no result: uPA surface inh, DRD3 antagonist)
CCc1nnc(NS(=O)(=O)c2ccc(NC(=O)/C=C/c3ccccc3Cl)cc2)s1	none
O=C(COC(=O)c1ccccc1)NC1CCCC1	none
CC(=O)OCc1cnc(C)c2oc(=O)c(C(=O)Nc3ccc(C)cc3Cl)cc12	none (no result: uPA surface inh, DRD3 antagonist)
COc1ccc(CN2CCN(Cc3c[nH]c4ccccc34)CC2)cc1	DRD3 antagonist inconclusive
O=C(NCCc1ccc(Cl)cc1)C1CCN(Cc2cc3ccccc3n2Cc2ccccc2)CC1	none (no result: uPA surface inh, DRD3 antagonist)
O=[N+]([O-])c1cccc2c(Br)[nH]nc12	none (no result: D3 ag, uPA surface inh, DRD3 antagonist)
CC(=O)Oc1cc(C(=O)OCC(=O)NC23CC4CC(CC(C4)C2)C3)cc(OC(C)=O)c1OC(C)=O	uPA surface inh 10µM
COc1ccc(N(Cc2cccs2)C(=O)COc2cccc(C)c2C)cc1	none (no result: uPA surface inh, DRD3 antagonist)
CCCNC(=S)NC1CC2CCC(C1)N2Cc1ccccc1 (configuration not stated)	uPA surface inh inconclusive, DRD3 antagonist -147.1
CC(CCc1ccc(O)cc1)NC1C2CC3CC(C2)CC1C3 (configuration not stated)	DRD3 antagonist -56.1
CN(C)CCCC(=O)c1ccc2c(c1)OCO2	none
O=[N+]([O-])c1cc(O)c2ncccc2c1	DRD3 antagonist -58
CC1CCN(CCC(=O)Nc2ccc(F)c(F)c2)CC1	DRD3 antagonist -51
COc1ccc(C(=O)Oc2ccc3oc(=O)sc3c2)cc1	RGS4 inh inconclusive, DRD3 antagonist -52
Cn1cc(CN2CCCC(CO)(Cc3ccccc3)C2)c2ccccc21 (configuration not stated)	DRD3 antagonist -50
O=C(COC(=O)C1CCN(S(=O)(=O)c2ccccc2C(F)(F)F)CC1)NCc1ccc(F)cc1	D3 ag 257
O=C1NC(=O)[C@H]2[C@@H]1[C@@H]1C=C[C@H]2C1	none (no result: RGS4 inh, uPA surface inh, DRD3 antagonist)
COc1cccc(NC(=O)C2(C)CCN2C(=O)CCc2ccc(Cl)cc2Cl)c1 (configuration not stated)	DRD3 antagonist -60.4 (no result: RGS4 inh, uPA surface inh)
O=C(c1ccco1)N1CCN(C(=O)c2cccs2)CC1	DRD3 antagonist -56
CCCCCCCC/C=C\CCCCCCCC(=O)OC[C@@H](O)[C@H]1OC[C@H](O)[C@H]1O	none (no result: RGS4 inh, uPA surface inh, DRD3 antagonist)
CC(C)c1ccc(CN2CCC(C(=O)NCc3cccnc3)CC2)cc1	DRD3 antagonist -83.4
O=C(C1CCN(S(=O)(=O)c2cccc3nonc23)CC1)N1CCN(c2ccccc2)CC1	none (no result: uPA surface inh, DRD3 antagonist)
C=C[C@]1(C)C=C2CC[C@H]3[C@@](C)(CCC[C@@]3(C)C(=O)O)[C@@H]2CC1	none
Cc1nnc(SCC(=O)N2CCC(Cc3ccccc3)CC2)n(N)c1=O	DRD3 antagonist -99
Cc1ccc(C(=O)c2coc3ccc(OCC(=O)O)cc23)cc1	DRD3 antagonist -61.0
Cc1ccc(-c2nc(C(Cl)Cl)c3ccccc3n2)cc1	uPA surface inh 1µM, DRD3 antagonist -60.0
CC(=O)c1ccc(OC2(C)CCN(Cc3csc4ccccc34)C2)cc1 (configuration not stated)	DRD3 antagonist -53 (no result: RGS4 inh, uPA surface inh)
COC(=O)c1ccc(NC(=O)CCn2cnnn2)cc1	none (no result: uPA surface inh, DRD3 antagonist)
Oc1c(C(Nc2nccs2)c2ccc(C(F)(F)F)cc2)ccc2cccnc12 (configuration not stated)	D3 ag 39
O=c1[nH]c2ccccc2c(O)c1-[n+]1ccccc1	D3 ag 31.7
CCc1cccc(NC(=O)CC2Oc3ccc(C)cc3NC2=O)c1 (configuration not stated)	none (no result: uPA surface inh, DRD3 antagonist)
O=C(O)CC1S/C(=N/N=C/c2ccc(-c3ccc(Cl)cc3[N+](=O)[O-])o2)NC1=O (configuration not stated)	RGS4 inh inconclusive, DRD3 antagonist -77
COc1ccc(OC)c(CN2CCCC(C(=O)N3CCCCC3)C2)c1 (configuration not stated)	DRD3 antagonist -77 (no result: uPA surface inh)
CCc1nc2c(OCc3ccc(F)c(F)c3)cccn2c1N(C)C(=O)CC(C)C	none (no result: RGS4 inh, uPA surface inh)
COc1cc(/C=C2\SC(=O)N(c3ccc(Cl)cc3)C2=O)cc([N+](=O)[O-])c1O	DRD3 antagonist -69.9
CCC(C)Sc1ccc(-c2nc3ccc(C)cn3c2NC2CCCCC2)cc1 (configuration not stated)	none
CCc1ccc(/C=C/C(=O)c2cc(Br)ccc(=O)c2O)cc1	RGS4 inh inconclusive, DRD3 antagonist inconclusive
CCn1c(CNc2ccccc2Cl)nnc1SCCN1CCCCC1	DRD3 antagonist -60
